HCV inh: HCV inhibition | Huh7.5.1 HCVcc-Cre infection, luciferase reporter, 44 h | 340,000 tested, 3.4% active | AID 651820 | Potency, µM (highest dose often 41.8 µM), usual class: inhibitors; active means well fitted inhibition curve with a large enough effect; inconclusive means small, poorly fitted or top-dose-only effect, or another doubt; inactive means no such curve, though single readings can be large or run the other way
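Luciferase read-out (15 sec integration) after a 15 min room-temperature substrate step quantifies HCVcc-Cre infection. Cells, 1,000 per well, had compound added 4 h post-plating, then virus at ~0.5 moi, and were cultured 44 h.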
Marburg entry inh: inhibitors of Marburg virus binding or cell entry; Potency, µM (highest dose often 37.8 µM), usual class: inhibitors; 300,000 tested, 1.8% active; Marburg virus pseudotyped entry inhibition, cell reporter; calls by dose curve; tested in HEK293 cells
LASV entry inh: inhibitors of Lassa virus binding or cell entry | Lassa virus pseudotype entry inhibition, cell reporter | Potency, µM (series often up to 37.9 µM), hits mostly inhibitors | 300,000 tested, 1.2% active; calls by dose curve; tested in HEK293 cells; further: nearly all actives have a fitted effect of over 50% in size
FMDV inh: blocks foot and mouth disease virus | FMDV antiviral cell-based qHTS | Potency, µM (series often up to 57.9 µM), hits mostly inhibitors | 410,000 tested, 1.2% active | AID 1159524; calls by dose curve; tested in HEK293T cells; further: read-out not given here; nearly all actives have a fitted effect of over 45% in size
HCMV inh: blocks human cytomegalovirus replication; HFF cells, HCMV-luciferase reporter, 72 h; stronger effect = lower value; activity change, negative = inhibition, % at 57.5 µM; 410,000 tested, 4.5% active; AID 1259415; in the data active means activity change below about -60%; inconclusive means no clear call, values can overlap the other calls; inactive means above about -39%
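Steps: HFFs plated, 16 h 37C; compounds added; HCMV-luciferase added to MOI 1 PFU/cell; 72 h 37C; OneGlo reagent, 5 min room temperature; luminescence read, normalized to controls.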
SARS PLpro yeast: blocks SARS-CoV papain-like protease in a yeast assay. S. cerevisiae expressing SARS-CoV PLpro, growth rescue. Potency, µM (doses to about 32.9 µM), most hits filed as activators. 330,000 tested, 0.19% active; calls by dose curve; further: nearly all actives have a fitted effect of over 55% in size
Of the large screens only hits and unclear results are named; the others gave an inactive call. A selection: hits, their analogues and other compounds. The true share with any hit is near 8%.

Cc1cccc(NC(=S)N2CCN(S(=O)(=O)c3cccc(F)c3)CC2)c1	HCV inh 6.3µM, Marburg entry inh inconclusive
Cc1cc(C)n2nc(CNC(=O)c3cccc(Cl)c3)nc2n1	none (no result: HCV inh, SARS PLpro yeast)
CCC1CCCCN1C(=O)COc1ccc(N(C)S(=O)(=O)c2ccc(C)cc2)cc1 (stereo not drawn)	HCV inh 10µM, FMDV inh inconclusive (no result: Marburg entry inh, LASV entry inh)
Cc1nn(Cc2ccccc2)c(C)c1C(=O)OCC(=O)c1cc(C)n(CC(F)(F)F)c1C	HCV inh 8.91µM, Marburg entry inh inconclusive, LASV entry inh 1.78µM
CCOc1cc(N2CCOCC2)c(OCC)cc1NC(=O)COc1cccc(CC)c1	HCV inh 10µM (no result: Marburg entry inh, LASV entry inh)
Cc1ccc(Sc2c(O)c3ccccc3n(C)c2=O)cc1	Marburg entry inh inconclusive
O=[N+]([O-])c1c(NCCCO)cc(N2CCCCCC2)c2nonc12	Marburg entry inh inconclusive
CCOC(=O)Nc1ccc2c(c1)Cc1cc([N+](=O)[O-])ccc1-2	HCV inh inconclusive, LASV entry inh inconclusive, HCMV inh -90 (no result: SARS PLpro yeast)
COc1ccc(-c2nc3ccc(C)cn3c2Nc2ccc3c(c2)OCO3)cc1	Marburg entry inh inconclusive, HCMV inh -106 (no result: HCV inh, SARS PLpro yeast)
Fc1ccc(N2CCN(C(c3cccs3)c3nnnn3CCc3ccccc3)CC2)cc1 (stereo not drawn)	Marburg entry inh 13µM, LASV entry inh 11µM
CCCN1C(=O)COCc2cc(-c3ccc(N(C)C)cc3)ccc21	none (no result: HCV inh, Marburg entry inh, LASV entry inh, FMDV inh, SARS PLpro yeast)
CC(Oc1ccc(F)cc1)C(=O)Oc1ccc(N(C)S(=O)(=O)c2ccccc2)cc1 (stereo not drawn)	none
CC(C)(C)c1ccc(-c2noc(CCC(=O)NCC3CCCO3)n2)cc1 (stereo not drawn)	HCV inh inconclusive, Marburg entry inh inconclusive, LASV entry inh inconclusive, HCMV inh -72
COc1cc(/C=C2/C(=O)CNC2=O)ccc1O	LASV entry inh inconclusive
COc1ccc(Nc2nc(-c3ccccc3)nc3ccccc23)cc1S(=O)(=O)N1CCOCC1	HCV inh 22µM, FMDV inh inconclusive, HCMV inh -60 (no result: Marburg entry inh, LASV entry inh)
Oc1ccccc1-c1nnc(SCCN2CCOCC2)n1Cc1ccccc1	HCV inh inconclusive, HCMV inh -63.9, SARS PLpro yeast inconclusive
CN1c2ccccc2[C@@]2(O)C(=O)[C@@]1(C)[C@@H]1c3ccccc3C[C@H]12	none (no result: HCV inh, LASV entry inh, FMDV inh, HCMV inh, SARS PLpro yeast)
O=C1c2[nH]nc(-c3ccccc3O)c2C(c2ccccc2)N1Cc1ccco1 (stereo not drawn)	Marburg entry inh inconclusive, LASV entry inh 1.5µM
O=C(NCCc1ccccc1)C1CCN(c2ncnc3c2nc2n3CCCCC2)CC1	none (no result: HCV inh, Marburg entry inh, SARS PLpro yeast)
Cn1c(=O)c2c(-c3ccccc3Br)n(C(C)(C)C)cc2n(C)c1=O	Marburg entry inh inconclusive, LASV entry inh inconclusive, FMDV inh inconclusive (no result: HCV inh, SARS PLpro yeast)
O=[N+]([O-])c1c(NCCCO)cc(N2CCN(Cc3ccc4c(c3)OCO4)CC2)c2nonc12	HCV inh inconclusive, Marburg entry inh inconclusive, LASV entry inh inconclusive, FMDV inh 18µM, HCMV inh -78
COC(=O)C1=C(C(=O)OC)[C@@H]2N(C)c3ccc(OC)cc3[C@@]23C[C@@H](C(=O)OC)N(C(=O)N2CCNC2=O)C3=N1	none (no result: HCV inh, LASV entry inh, FMDV inh, HCMV inh, SARS PLpro yeast)
COc1cccc(CNC(=O)c2c(OC)cc(=O)n3c2CCN(C(=O)c2cc(F)cc(F)c2)CC3)c1	none (no result: HCV inh, Marburg entry inh, LASV entry inh, HCMV inh, SARS PLpro yeast)
Cc1cccn2c(=O)c(C(=O)N3CCN(c4ccc(Cl)cc4)CC3)cnc12	LASV entry inh inconclusive (no result: HCV inh, Marburg entry inh, SARS PLpro yeast)
COc1cccc(-c2cc(NC=O)c3ncc(-c4cc(OC)c(OC)c(OC)c4)n3c2)c1	FMDV inh inconclusive, HCMV inh -81 (no result: HCV inh, Marburg entry inh, LASV entry inh, SARS PLpro yeast)
CC(=O)Nc1nc2ccc(S(=O)(=O)N3CCCC3)cc2s1	HCMV inh -63.3 (no result: Marburg entry inh, LASV entry inh)
Cc1oc(-c2ccccc2F)nc1CSCC(=O)N1CCN(c2ccccc2)CC1	FMDV inh inconclusive, HCMV inh inconclusive (no result: HCV inh, SARS PLpro yeast)
COc1ccc(Cn2c(=O)[nH]c3cc(C(=O)N4CCN(c5ccccc5OC)CC4)ccc3c2=O)cc1	HCV inh 10µM, Marburg entry inh inconclusive, LASV entry inh inconclusive, FMDV inh 17.8µM (no result: HCMV inh)
COc1ccc(C)cc1NC(=O)N1CCC(CN2CCOCC2)CC1	none (no result: HCV inh, Marburg entry inh, SARS PLpro yeast)
CC/C(C)=N\Nc1nc(-c2cc3cc(OC)ccc3oc2=O)cs1	HCV inh 8.9µM, Marburg entry inh inconclusive
CC(=O)c1cccc(Nc2ncnc3ccc(Br)cc23)c1	HCV inh inconclusive, Marburg entry inh inconclusive, LASV entry inh inconclusive, FMDV inh inconclusive, HCMV inh inconclusive
COc1ccc(Cn2nnnc2C(C(C)C)N2CCN(c3ccccc3OC)CC2)cc1 (stereo not drawn)	HCV inh inconclusive, Marburg entry inh inconclusive, LASV entry inh inconclusive, FMDV inh 25µM
COc1ccc(-n2ncc(S(=O)(=O)c3ccccc3)c2-c2ccc(Cl)cc2)cc1	HCV inh 10µM, Marburg entry inh inconclusive, LASV entry inh inconclusive, FMDV inh inconclusive, HCMV inh inconclusive
CCCn1c(NC(=O)C2CCN(S(=O)(=O)c3cccs3)CC2)nc2ccccc21	HCV inh 14µM, Marburg entry inh 13µM, LASV entry inh inconclusive, FMDV inh inconclusive, HCMV inh -62
CC(C)CCNc1nc(Nc2ccccc2)c2cnn(C)c2n1	none (no result: HCV inh, Marburg entry inh, SARS PLpro yeast)
Cc1ccc2c(c1)-c1nc(-c3ccc4c(c3)NC(=O)CO4)cc(-c3ccc(F)cc3)c1CO2	none (no result: HCV inh, SARS PLpro yeast)
CCN1C(=O)c2ccccc2S(=O)c2ccc(C(=O)N3CCN(c4ccc(F)cc4)CC3)cc21 (stereo not drawn)	none (no result: HCV inh, SARS PLpro yeast)
CCN(CC)S(=O)(=O)c1cccc(-c2nnc(SCC(=O)c3cc(C)n(C4CC4)c3C)o2)c1	Marburg entry inh inconclusive, LASV entry inh inconclusive
COc1ccc(-c2c(-c3ccc(OC)nc3)c3ccccc3n2C)cc1	HCV inh 22µM (no result: Marburg entry inh, LASV entry inh)
O=C(NCc1ccccc1)Nc1cccn(Cc2ccccc2Cl)c1=O	HCV inh 12.6µM, FMDV inh inconclusive, HCMV inh inconclusive (no result: Marburg entry inh, LASV entry inh)
COc1ccc(C)cc1-n1c(=O)c2ccccc2c2ccccc2c1=O	FMDV inh 25µM, HCMV inh inconclusive
CSc1nnc(C(C)(C)C)c(=O)n1N/C=C1\C(=O)CCC2=C1CCCC2	none (no result: HCV inh, LASV entry inh, FMDV inh, HCMV inh, SARS PLpro yeast)
